Reference: the supplement of paper PMC6555819

Columns and labels:
Assay in all cases: PBM binding z-score (relative to random genomic background probes); higher = stronger binding; sequences stand for … in GC…GCGATTGACAGCGTAGAATGAAGG
[1] = system: FXR:RXRa (NR concentration 270 nM, RXRa partner concentration 90 nM)
How it was run: (§1)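 The probes on custom Agilent 4×180K protein-binding microarrays were double-stranded, with 34-nt variable regions bearing direct-repeat seeds, single-nucleotide variants, half-site ablations and random human genomic background sequences. Incubation lasted 1 h with ligand-free nuclear receptor dimers in PBS pH 7.4, 2% milk, 0.02% Triton X-100, 1 mM DTT, 0.2 mg/mL BSA and 0.4 mg/ml salmon testes DNA. Antibodies against each partner (one per run) detected bound dimers, and fluorescence scans were regression-normalized. Binding z-scores take the random background probes as reference.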

[2] = system: LXRa:RXRa (NR concentration 270 nM, RXRa partner concentration 90 nM)
How it was run: as §1

[3] = system: LXRa homodimer (NR concentration 270 nM)
How it was run: as §1

[4] = system: LXRb:RXRa (NR concentration 270 nM, RXRa partner concentration 90 nM)
How it was run: as §1

[5] = system: LXRb homodimer (NR concentration 270 nM)
How it was run: as §1

[6] = system: PPARa:RXRa (NR concentration 270 nM, RXRa partner concentration 90 nM)
How it was run: as §1

[7] = system: PPARg:RXRa (NR concentration 180 nM, RXRa partner concentration 90 nM)
How it was run: as §1

[8] = system: PPARg:RXRa 270nM:90nM, anti-RXR (NR concentration 270 nM, RXRa partner concentration 90 nM)
How it was run: as §1

[9] = system: PPARg:RXRa 30nM:10nM, anti-RXR (NR concentration 30 nM, RXRa partner concentration 10 nM)
How it was run: as §1

[10] = system: PPARg:RXRa 90nM:30nM, anti-RXR (NR concentration 90 nM, RXRa partner concentration 30 nM)
How it was run: as §1

[11] = system: PPARg:RXRa DBDmut IVT, anti-RXR (DBD mutation: RXRa K156A/R161A, NR concentration 270 nM, RXRa partner concentration 90 nM)
How it was run: as §1

[12] = system: PPARg:RXRa IVT, anti-PPARg (NR concentration 270 nM, RXRa partner concentration 90 nM)
How it was run: as §1

[13] = system: PPARg DBDmut:RXRa IVT, anti-PPARg (DBD mutation: PPARg1 K132A/R137A, NR concentration 270 nM, RXRa partner concentration 90 nM)
How it was run: as §1

[14] = system: PPARg DBDmut IVT, anti-PPARg (DBD mutation: PPARg1 K132A/R137A, NR concentration 270 nM)
How it was run: as §1

[15] = system: PPARg homodimer (NR concentration 180 nM)
How it was run: as §1

[16] = system: PXR:RXRa (NR concentration 270 nM, RXRa partner concentration 90 nM)
How it was run: as §1

[17] = system: PXR homodimer (NR concentration 270 nM)
How it was run: as §1

[18] = system: RARa:RXR (NR concentration 270 nM, RXRa partner concentration 90 nM)
How it was run: as §1

[19] = system: RARa homodimer (NR concentration 270 nM)
How it was run: as §1

[20] = system: RARb:RXRa (NR concentration 270 nM, RXRa partner concentration 90 nM)
How it was run: as §1

| Sequence | PBM binding z-score [1] | PBM binding z-score [2] | PBM binding z-score [3] | PBM binding z-score [4] | PBM binding z-score [5] | PBM binding z-score [6] | PBM binding z-score [7] | PBM binding z-score [8] | PBM binding z-score [9] | PBM binding z-score [10] | PBM binding z-score [11] | PBM binding z-score [12] | PBM binding z-score [13] | PBM binding z-score [14] | PBM binding z-score [15] | PBM binding z-score [16] | PBM binding z-score [17] | PBM binding z-score [18] | PBM binding z-score [19] | PBM binding z-score [20] |
| --- | --- | --- | --- | --- | --- | --- | --- | --- | --- | --- | --- | --- | --- | --- | --- | --- | --- | --- | --- | --- |
| GATACAGGGTCAAGGCTAGAGTACGCGTATTGAT | 6.01 | 4.13 | 0.107 | 3.78 | 0.158 | 5.61 | 5.73 | 5.61 | 2.19 | 4.21 | 3.54 | 3.94 | 1.02 | 0.742 | 1.69 | 3.72 | 0.503 | 4.37 | 0.567 | 4.43 |
| TTACCAAGGTGAGCTGAGGTCGCTGATCCAACTC | 1.17 | 0.578 | -0.612 | 0.416 | -1.44 | 1.52 | 0.0966 | 1 | -0.104 | 0.763 | 1.38 | 1.87 | -1.62 | -0.0566 | -0.197 | 3.58 | -0.341 | 1.5 | -1.47 | 1.95 |
| CGTACTAGGTCAAGGACAGTGAATCTCCGCACGC | 3.26 | 2.36 | 0.318 | 1.61 | 0.134 | 3.93 | 6.37 | 5.52 | 2.99 | 4.86 | 7.55 | 7.47 | 2.25 | 1.3 | 2.34 | 1.19 | 0.03 | 2 | 1.16 | 4 |
| TCATTTAGGTAAAGGTGAAAGTCGAACGATATGA | 1.18 | 1.46 | -0.167 | 1.52 | 0.32 | 3.21 | 3.2 | 4.48 | 4.39 | 4.9 | 3.05 | 3.75 | 1.29 | 2.17 | 1.2 | 1.35 | 0.193 | 1.92 | 1.42 | 2.05 |
| TCTAGTTGGTAACGGAGGTCACACACGACGGGTA | 2.77 | 3.39 | 3.31 | 3.27 | 0.826 | 3.7 | 2.37 | 3.33 | 3.38 | 3.55 | 1.63 | 2.76 | 0.969 | 0.885 | 2.11 | 3.99 | 1.46 | 4.04 | 1.83 | 3.27 |
| ATCTCTAGGTAGGACTCAGTTCAGTGAAGAACGC | 0.414 | 0.636 | 0.659 | 0.518 | 1.09 | 0.278 | 0.171 | 0.732 | 0.37 | 0.644 | 0.406 | 0.852 | 0.763 | 1.31 | 0.939 | 0.751 | 1.95 | 0.353 | 1.12 | 0.407 |
| TAGCCTAGGTCAGATCAGGCCAGTATACGCTATA | 2.57 | 1.55 | -0.196 | 0.898 | -0.239 | 1.69 | 0.794 | 0.923 | 0.0567 | 0.604 | 0.459 | 1.56 | 0.119 | -0.493 | 0.306 | 2.07 | -0.691 | 1.21 | -0.581 | 2.93 |
| AACGAAAGGTCGAGGTGAGTATAGAGAAAGGGAA | 4.3 | 3.7 | -0.0292 | 2.86 | 0.0857 | 4.71 | 3.34 | 3.82 | 1.16 | 2.59 | 0.47 | 2.34 | 0.731 | 0.177 | 1.1 | 2.6 | 0.272 | 3.51 | 0.313 | 4.23 |
| CAAACTAGGTCTAGAGGTCAAAGTCCGCTTCCCG | 4.99 | 5.78 | 5.83 | 4.86 | 1.55 | 5.14 | 5.12 | 5.9 | 4.3 | 5.99 | 3.11 | 4.41 | 0.248 | 0.06 | 3.03 | 5.4 | 2.48 | 5.69 | 0.52 | 3.96 |
| GGGACGAGGGCAAAGTTGATAGCATCTGTCGACG | 1.7 | 1.11 | -0.058 | 1.41 | 0.182 | 3.68 | 6.58 | 6.7 | 5.3 | 6.62 | 2.42 | 3.76 | 0.246 | 0.748 | 1.07 | 1.44 | 0.491 | 1.48 | 0.362 | 2.46 |
| CCTATTAGTTGACCATAAGGGTAACCGAAGCTCG | 0.709 | 0.386 | 0.682 | 0.604 | 0.958 | 0.678 | 0.317 | 0.671 | 0.348 | 0.358 | 0.609 | 0.727 | 0.109 | 1.15 | 1.86 | 0.536 | 1.04 | 0.834 | 2.48 | 1.06 |
| TCTCGGAGGACACGAAAGGTCACAGCTCGACATC | 4.58 | 5.46 | 4.91 | 4.7 | 0.595 | 4.62 | 2.83 | 4.15 | 3.13 | 3.77 | 2.07 | 2.97 | 0.919 | 0.445 | 3.93 | 5.57 | 1.09 | 6 | 2.7 | 4.78 |
| CCTCTGAGGACAACAGGAGGTCAGAGCTGCCAGA | 1.9 | 2.12 | 1.95 | 1.33 | -0.394 | 1.88 | 0.389 | 0.288 | -0.556 | -0.276 | 0.791 | 0.943 | -0.185 | -0.809 | 1.58 | 1.87 | 0.497 | 2.39 | 0.218 | 2.9 |
| CGAATTAGGTCATTGACAGGACAGTGAATAGTAA | 4.67 | 3.39 | 0.61 | 2.55 | 0.269 | 4.89 | 6.83 | 6.02 | 3.62 | 5.68 | 8.21 | 7.99 | 4.24 | 2.12 | 2.32 | 1.77 | 0.55 | 2.57 | 0.994 | 3.73 |
| ACTAGCAGGCCAAGTTCGGGTCACTCAAACAAAG | 1.11 | 1.28 | 0.378 | 1.79 | -0.339 | 2.45 | 0.431 | 0.794 | -0.79 | 0.197 | 0.756 | 1.07 | -0.452 | -1 | 1.34 | 2.55 | 0.53 | 3.19 | -0.287 | 2.33 |
